# Where “and” joins values, the source holds several entries; their conditions need not be identical. Identical values can stand only once. Out of some 38,000 compounds screened, about 1,200 (3.2%) showed an effect of 50% or more. The median lay at about -58%. The sample holds strong results, similar compounds and a random draw of the others, so the mix is not that of the screen.
# Test system: Plasmodium falciparum
# Assay: Calibr Malaria Delayed Death Assay SOP
# Format: functional, organism-based
# Design: scale not given: in the data most compounds retested in dose-response had high values
# Details: concentration 4.99e-06 (unit not given; other assays of the set use mol/L)
SMILES,Percent Effect [%],Percent Effect (4.99 µM)
CCC(c1ccc(F)cc1)S(=O)(=O)CCO (stereo unspecified),-152,–
CCC(=O)NC(CC)c1ccccc1C (stereo unspecified),-70.92,–
Cc1ccc(C(=O)N2CCC3(CCC(=O)N(C(C)C)C3)CC2)c(O)c1,-20.48,–
Cc1nn(Cn2ccc(C(=O)N3CCCC(C)C3)n2)c(C)c1Cl (stereo unspecified),-15.8,–
Cn1cc(-c2nc(CN3CCc4c(ncn4C4CC4)C3)cs2)cn1,-33.38,–
CC1(C)CN(CCC(=O)NCc2cccc(Cl)c2)CC[C@]1(C)O,51.99,–
Cc1nc(C)n(CC2CCCN(Cc3ccc(F)cc3C#N)C2)n1 (stereo unspecified),-108,–
CN(C)c1cc(C(=O)Nc2cccnc2N2CCSCC2)ccn1,-48.21,–
Cc1n[nH]cc1C(=O)NCc1cccnc1N1CCc2ccccc2C1,75.05,–
Cc1nc(CCNC(=O)NCC(c2ccco2)N(C)C)cs1 (stereo unspecified),-71.79,–
COc1ccc(-c2nonc2N)cc1,-30.35,–
c1ccc(Cc2noc(CN3CCCC(Cn4cncn4)C3)n2)cc1 (stereo unspecified),-77.91,–
O=C(C1CCC1)N1CCC(C(=O)N2CCC(c3ccc(F)cc3)C2)CC1 (stereo unspecified),-81.93,–
Cc1cccc(CNC(=O)Nc2cc(C(F)(F)F)c[nH]c2=O)n1,-120.3,–
COCCC(=O)N1CCC2(CN(Cc3cccc(Cl)c3)C2)C1,-141.8,–
CNC(=O)NC(C)c1c(F)cccc1Cl (stereo unspecified),-107.4,–
CC(O)CN1CCC(CNCc2cn(-c3ccccc3)nn2)CC1 (stereo unspecified),-67.96,–
O=C(Nc1cnc(Oc2ccccc2)nc1)C1CC1,-34.92,–
O=S(=O)(Nc1cnn(C2CCOCC2)c1)c1ccc(Br)cc1,-25.25,–
CN1CC(NC(=O)Nc2cnn(-c3ccccc3Cl)c2)CCC1=O (stereo unspecified),-125.7,–
CCCC(=O)N1CCc2c(CNS(C)(=O)=O)cncc2C1.Cl,-54.25,–
COc1ccc2c(ccn2CCC(=O)/N=c2\[nH]nc(C3CCCO3)s2)c1 (stereo unspecified),-157,–
O=C(CCNS(=O)(=O)c1ccccc1F)NCc1ccoc1,-33.2,–
Cc1cc(CN(C)CC2CCCN(CCc3ccc(Cl)cc3)C2)[nH]n1 (stereo unspecified),-73.95,–

SMILES,Percent Effect [%],Percent Effect (4.99 µM)
CCCc1nc2c(c(C)c(C)n2Cc2ccccn2)c(N)c1CC,58.37,–
CCNc1ccnc(CN2CCCC2C(=O)Nc2nccs2)c1 (stereo unspecified),94.9,–
CCc1c(C)nc2ccccc2c1N1CCC(NC(C)=O)CC1,21.66,–
Cc1ccccc1CNc1ccccc1OCC(=O)N1CCOCC1,13.74,–
O=C(CN1CCCC(Cn2cncn2)C1)NCCc1cccs1 (stereo unspecified),-76.44,–
CCCc1n[nH]c(C2CN(C(=O)CCn3ccccc3=O)CCO2)n1 (stereo unspecified),-67.64,–
O=C(O)C(F)(F)F.O=C1CCCN1Cc1nnc2n1CCN(Cc1ccoc1)CC2,-13.9,–
CNc1nc(C)cc(NCc2cc(C)cc3c(C)c(C)[nH]c23)n1,92.52,–
Cc1ccc(OC2(C(=O)N(C)Cc3ccoc3)CCNCC2)cc1,63.87,–
O=C(C1CC(c2ccccc2)=NO1)N1CCc2ccccc21 (stereo unspecified),-20.98,–
c1cc(-c2ccc3c(c2)C2(CCNCC2)CC3)ccn1,-27.62,–
O=C(c1cnccn1)N1CCC2(CCCN(Cc3ccoc3)C2)C1 (stereo unspecified),-97.37,–
Cc1noc(C)c1C(=O)NCc1cc[nH]n1,-1.688,–
Cc1cnc(N2CC[C@@H]3O[C@@H](COCC(=O)N(C)C)CC[C@@H]32)nc1.O=C(O)C(F)(F)F,-30.4,–
CCc1ccc(CN2C[C@@H]3OCCN(c4ccnc(N(C)C)n4)[C@@H]3C2)o1.O=C(O)C(F)(F)F,5.976,–
COc1cccc(CCn2ccnc2-c2cn(C3CCNCC3)nn2)c1,–,-32.98% and -26.9%
Cc1ncc(CN(C)C2CCCN(c3cccnn3)C2)s1 (stereo unspecified),-24.6,–
CC(C)CCN1CCC2(CCCN(c3nncs3)C2)C1.O=C(O)C(F)(F)F (stereo unspecified),-67.46,–
CO[C@H]1CCN(Cc2ccoc2)C[C@@H]1Cc1ccccc1.O=C(O)C(F)(F)F,66.03,–
COc1ccc(CN2CCCC(Cn3nc(C)nc3C)C2)cc1F (stereo unspecified),-17.07,–
COc1c(CNC2CCN(c3ncccn3)CC2)c(C)nn1C,-45.93,–
COCC1CC2(CCN(Cc3nccs3)CC2)CN1Cc1ccccn1.O=C(O)C(F)(F)F.O=C(O)C(F)(F)F.O=C(O)C(F)(F)F (stereo unspecified),-3.583,–
Fc1cnc(N2CCCC3(CCN(Cc4nccs4)C3)C2)nc1 (stereo unspecified),21.75,–
CCN1CCCC(O)(CN(C)Cc2ccccc2F)C1 (stereo unspecified),56.49,–

SMILES,Percent Effect [%],Percent Effect (4.99 µM)
Cc1ccc2c(c1)C(N(C)C)CC21CCN(CCO)CC1.O=C(O)C(F)(F)F.O=C(O)C(F)(F)F (stereo unspecified),74.01,–
O=C(CCn1ccnn1)N1CCCC(n2cncn2)C1 (stereo unspecified),-95.7,–
O=C(NC[C@H]1OC[C@@H]2CN(Cc3ccco3)CC[C@@H]21)c1cscn1.O=C(O)C(F)(F)F,-201.4,–
CN1CCCN(c2nccc(-c3c[nH]nc3-c3ccncc3)n2)CC1,65.32,–
COCCNCC1(O)CCCN(Cc2ccc(F)c(F)c2)C1=O (stereo unspecified),23.01,–
CC(=O)Nc1ccc(-n2ccc3nc(N4CCCC4)ncc3c2=O)cc1,-5.195,–
Fc1cccc(CN2CCOCC3(CCN(C4CCOCC4)C3)C2)c1.O=C(O)C(F)(F)F.O=C(O)C(F)(F)F (stereo unspecified),77.57,–
O=C(c1scc2c1OCCO2)N1CCOC(Cc2cccc(F)c2)C1 (stereo unspecified),-44.17,–
Cn1ccc2ccc(C(=O)N3CCN(C(=O)OC(C)(C)C)CC3)cc21,4.042,–
COc1ccc(CNc2c(C)cnc3c2c(=O)n(C)c(=O)n3C)cc1,-41.96,–
CO[C@H]1CC[C@H]2[C@H]1OCCN2C(=O)c1nn(C)c2ccccc12,-87.32,–
Cc1cccc(CN2CCOCC3(CCN(C4CCOCC4)C3)C2)n1.O=C(O)C(F)(F)F.O=C(O)C(F)(F)F.O=C(O)C(F)(F)F (stereo unspecified),40.9,–
CN(C)CCN(C)S(=O)(=O)Cc1ccc(Br)cc1,62.66,–
CCCn1cc(-c2cc(C(=O)N(C)C)c3ccc(C)cc3n2)cn1,–,-45.66% and -43.3%
CC1CCN(CCNC(=O)c2ccn(-c3ccccc3)n2)CC1,21.68,–
CC(C)[C@H]1CN(c2ccnc(N)n2)C[C@@H]1NC(=O)C1(C#N)CCOCC1,-66.36,–
CCOc1ccc(S(=O)(=O)N(CCOC)Cc2ccncc2)cc1F,-28.24,–
O=C(C[C@@H]1COC[C@H]2CN(Cc3ccccc3)C[C@@H]12)N1CCCC1.O=C(O)C(F)(F)F,-13.07,–
Cc1nc(CN2CCCCC2Cn2cccn2)nc2ccccc12 (stereo unspecified),70.28,–
COc1cnc(N2CC(N3CCOCC3)C2)nc1-c1ccnn1C,75.52,–
CN(C)CCCNC(=O)c1nc(Cc2c(Cl)cccc2Cl)no1,-74.09,–
CN(Cc1cccnc1)Cc1cn2c(n1)CN(C1CCOC1)CC2.O=C(O)C(F)(F)F.O=C(O)C(F)(F)F.O=C(O)C(F)(F)F (stereo unspecified),-34.3,–
CC(=O)N1CCc2nc(N(C)C)nc(NCCc3ccccc3)c2CC1,-47.75,–

# From ChEMBL document CHEMBL3988442, “University of Dundee, Small-Polar-MMV Screening Library” (2021)
